Assay results as given in PubChem BioAssay (NCATS).
Inconclusive results are not listed. Calls of active or inactive are those of the source. Calls follow the shape of the dose curve; as a rule, active = well fitted curve in the direction sought with a large enough effect; inconclusive = small, poorly fitted or top-dose-only effect, or another doubt; inactive = no such curve, though single readings can be large; an effect the other way counts as inactive or inconclusive.

test: Quantitative highthroughput screen to assess conditional lethalithy of SEM cells grown in RPMI1640 with unreated serum (RPMI+s) (AID 1963883); conditions: SEM B-ALL cells, CellTiter-Glo viability, 48 h; series mostly up to 45.8 µM; also: nearly all actives have a fitted effect of over 35% in size;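 as to viability: 100% = DMSO wells and 0% = empty wells without cells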
Summary of the method: (§1)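 Each medium arm—HPLM with 10% dialyzed FBS, or RPMI1640 with 5 mM glucose and 10% untreated or dialyzed FBS—was screened against an 11-point, 3-fold compound titration for 48 h at 37 °C, with CellTiter-Glo luminescence as endpoint.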
Potency is read from the fitted curve at half-maximal effect.

| Structure (SMILES) | Potency |
| --- | --- |
| CCCCC[C@H](O)C=C[C@H]1[C@H](O)CC(=O)[C@H]1CCCCCCC(=O)O | 4.18 µM (active) |
| Cc1cn2c(-c3cn[nH]c3)cnc2c(Nc2ccc(C(=O)N3CCNCC3)cc2F)n1 | 14.8 µM (active) |
| CS(=O)(=O)OCCCCOS(C)(=O)=O | 20.9 µM (active) |
| COc1cc2nc(-c3cc(F)ccc3O)nc(N[C@@H]3CNC[C@@H]3C(C)(C)O)c2cc1OC | 0.469 µM (active) |
| C[C@@H](Oc1ccc2[nH]nc(C=Cc3cnn(CCO)c3)c2c1)c1c(Cl)cncc1Cl | 0.264 µM (active) |
| CN(C)CCOc1ccc(C(=C(CCCl)c2ccccc2)c2ccccc2)cc1 | 3.32 µM (active) |
| C[C@@H](Oc1cc(-c2cnn(C3CCNCC3)c2)cnc1N)c1c(Cl)ccc(F)c1Cl | 9.35 µM (active) |
| CCOC(=O)N1CCN([N+]([O-])=NOc2ccc([N+](=O)[O-])cc2[N+](=O)[O-])CC1 | 4.18 µM (active) |
| Cc1ccc(NC(=O)Nc2cc(C(F)(F)F)ccc2F)cc1Nc1ccc2c(c1)NC(=O)C2=Cc1ccc[nH]1 | 18.7 µM (active) |
| CS(=O)(=O)Oc1ccc2c(NC(N)=O)c(C(=O)c3ccc(Cl)cc3Cl)oc2c1 | inactive |
| C[C@]12CC[C@@H]3c4ccc(O)cc4CC[C@H]3[C@H]1CC[C@H]2O | 18.7 µM (active) |
| Fc1ccc([C@@H]2CCNC[C@H]2COc2ccc3c(c2)OCO3)cc1 | 14.8 µM (active) |
| CC(C)=CCCC(C)=CCCC(C)=CCSc1ccccc1C(=O)O | 6.62 µM (active) |

test: Quantitative highthroughput screen to assess conditional lethalithy of SEM cells grown in RPMI1640 with dialyzed fetal bovine serum (RPMI+ds) (AID 1963884); conditions: SEM B-ALL cells, RPMI+dialyzed FBS, CellTiter-Glo viability, 48 h; series mostly up to 45.8 µM; also: nearly all actives have a fitted effect of over 35% in size;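 as to viability: 100% = DMSO control wells and 0% = empty wells without cells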
Summary of the method: as §1

| Structure (SMILES) | Potency |
| --- | --- |
| Cc1cc(=O)c2c(O)c3c(O)cc(=O)c4c3c3c(cc(O)c1c23)C(C)(C)C=4O | inactive |
| Cc1cn2c(-c3cn[nH]c3)cnc2c(Nc2ccc(C(=O)N3CCNCC3)cc2F)n1 | 14.8 µM (active) |
| CS(=O)(=O)OCCCCOS(C)(=O)=O | 20.9 µM (active) |
| Cn1cncc1[C@@](N)(c1ccc(Cl)cc1)c1ccc2c(c1)c(-c1cccc(Cl)c1)cc(=O)n2C | 3.72 µM (active) |
| CN1CCN(CCCN2c3ccccc3Sc3ccc(Cl)cc32)CC1 | inactive |
| CCOC(=O)N1CCN([N+]([O-])=NOc2ccc([N+](=O)[O-])cc2[N+](=O)[O-])CC1 | 4.69 µM (active) |
| Cc1ccc(NC(=O)Nc2cc(C(F)(F)F)ccc2F)cc1Nc1ccc2c(c1)NC(=O)C2=Cc1ccc[nH]1 | 16.6 µM (active) |
| C[C@]12CC[C@@H]3c4ccc(O)cc4CC[C@H]3[C@H]1CC[C@H]2O | 20.9 µM (active) |
| CO[C@H]1/C=C\O[C@@]2(C)Oc3c(C)c(O)c4c(O)c(c5c(nc6cc(C)ccn65)c4c3C2=O)NC(=O)C(C)=CC=C[C@H](C)[C@H](O)[C@@H](C)[C@@H](O)[C@@H](C)[C@H](OC(C)=O)[C@H]1C | 14.8 µM (active) |
| Cc1c(NC(=O)OC[C@@H]2COCCN2)cn2ncnc(Nc3ccc4c(cnn4Cc4cccc(F)c4)c3)c12 | 10.5 µM (active) |
| Fc1ccc([C@@H]2CCNC[C@H]2COc2ccc3c(c2)OCO3)cc1 | 14.8 µM (active) |
| CC(C)=CCCC(C)=CCCC(C)=CCSc1ccccc1C(=O)O | 11.8 µM (active) |

test: Cellular viability qHTS for adrenocortical cancer (ACC) cell line SW-13 (AID 1963989); conditions: SW-13 ACC cells viability, CellTiter-Glo, 48 h; activity (max response): hits give low values; also: nearly all actives have a fitted effect of over 65% in size;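 as to activity (max response): cells grown in serum-free medium with ITS supplement; % is scaled to controls: 0 for no effect and ±100 for the full control effect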
Summary of the method: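 Compound titrations (up to 46 uM final, in DMSO) were applied to SW-13 cells for 48 h at 37C/5% CO2. Reading used CellTiter-Glo after 20 min at room temperature; fitted curves yielded IC50 and efficacy.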

| Structure (SMILES) | activity (max response) | Potency |
| --- | --- | --- |
| CCCCCCCC/C=C/C(=O)O | -1.5% (inactive) | – |
| Cc1cc(=O)c2c(O)c3c(O)cc(=O)c4c3c3c(cc(O)c1c23)C(C)(C)C=4O | – | 1.78 µM (active) |
| O=C(CCCc1ccc2cccnc2n1)NCc1cc(-c2ccc(F)c(C(F)(F)F)c2)no1 | 1.37% (inactive) | – |
| CS(=O)(=O)OCCCCOS(C)(=O)=O | 4.16% (inactive) | – |
| C[C@@H](Nc1cc(F)cc(F)c1)c1cc(C(=O)N(C)C)cc2c(=O)cc(N3CCOCC3)oc12 | -10.8% (inactive) | – |
| Cn1cncc1[C@@](N)(c1ccc(Cl)cc1)c1ccc2c(c1)c(-c1cccc(Cl)c1)cc(=O)n2C | -19.2% (inactive) | – |
| CCCC(=O)OCOC(=O)C1=C(C)NC(C)=C(C(=O)OC)C1c1cccc(Cl)c1Cl (stereo unspecified) | 6.2% (inactive) | – |
| Cc1ccc2c(c1)c1c3n2CCNC3CCC1 (stereo unspecified) | -5.85% (inactive) | – |
| Cc1nc(C2CCCCC2)c(-c2ccc(S(N)(=O)=O)c(F)c2)o1 | 16% (inactive) | – |
| Cn1ncc(NC(=O)c2nc(-c3c(F)cccc3F)sc2N)c1N1CC[C@@H](N)[C@H](F)CC1 | – | 25.1 µM (active) |
| CC(C)(C)CC(=O)OCC(=O)[C@@]1(O)CC[C@H]2[C@@H]3CCC4=CC(=O)C=C[C@]4(C)[C@H]3[C@@H](O)C[C@@]21C | -10.9% (inactive) | – |
| COc1ccc2nc(NC(=O)Nc3ccccc3)sc2c1 | -20% (inactive) | – |
| CCCCC[C@H](O)/C=C/[C@H]1[C@H](O)CC(=O)[C@@H]1CCCCCCC(=O)O | 1.24% (inactive) | – |
| CO[C@H]1/C=C/O[C@@]2(C)Oc3c(C)c(O)c4c(O)c(c5c(nc6cc(C)ccn65)c4c3C2=O)NC(=O)/C(C)=C\C=C\[C@H](C)[C@H](O)[C@@H](C)[C@@H](O)[C@@H](C)[C@H](OC(C)=O)[C@@H]1C | – | 25.1 µM (active) |
| CC1CCC(n2c3cnccc3c3cnc(Nc4ccc5c(n4)CCN(C(=O)CO)C5)nc32)CC1 (stereo unspecified) | -7.81% (inactive) | – |
| Cc1ccc(C(=O)Oc2ccc(C(O)CNC(C)(C)C)cc2OC(=O)c2ccc(C)cc2)cc1 (stereo unspecified) | -16% (inactive) | – |
| CCCc1c(OCCCOc2ccc(OCC(=O)O)cc2)ccc(C(C)=O)c1O | -13.7% (inactive) | – |
| CCOC(=O)c1ccc(O)c(O)c1 | -9.67% (inactive) | – |
| C[C@@H](Oc1cc(-c2cnn(C3CCNCC3)c2)cnc1N)c1c(Cl)ccc(F)c1Cl | – | 3.55 µM (active) |
| O=C(CCCN1CCN(c2ccc(F)cc2)CC1)NC1c2ccccc2CSc2ccccc21 (stereo unspecified) | -20.8% (inactive) | – |
| Oc1c(Cl)cc(Cl)cc1Sc1cc(Cl)cc(Cl)c1O | – | 20.6 µM (active) |
| CCc1cnn2c(NCc3ccc[n+]([O-])c3)cc(N3CCCC[C@H]3CCO)nc12 | – | 0.0355 µM (active) |
| CS(=O)(=O)Oc1ccc2c(NC(N)=O)c(C(=O)c3ccc(Cl)cc3Cl)oc2c1 | -2.55% (inactive) | – |
| N#CCC1(n2cc(-c3ncnc4[nH]ccc34)cn2)CN(C2CCN(C(=O)c3ccnc(C(F)(F)F)c3F)CC2)C1 | -10.7% (inactive) | – |
| Fc1ccc([C@@H]2CCNC[C@H]2COc2ccc3c(c2)OCO3)cc1 | -15.4% (inactive) | – |
| CC(C)c1c(-c2ccccc2)nc2c(C#N)c[nH]n2c1=O | -8.31% (inactive) | – |
